Experimental data reported in the antibiotic and cytotoxicity screens of Wong et al. (2023).
Screen size: about 39,000 compounds; about 3,300 (8.5%) were called active. The entries come from a sample that favours actives as a whole.

Test system: HepG2
Test: cytotoxicity call (relative viability < 0.9)
Settings: 10 µM

| Compound | cytotoxicity call |
| --- | --- |
| Nc1ccccc1N1CCNCC1 | inactive |
| NCCc1cc(O)c(O)cc1O | inactive |
| COc1ccc([C@H]2CC(=O)N3CCNC[C@@H]23)cc1 | inactive |
| C[C@@H]1CN([C@H](C)CO)C(=O)CCCn2nncc2CO[C@H]1CN(C)C(=O)Oc1cccc2ccccc12 | inactive |
| O=C(NC(=O)c1c(F)cccc1F)Nc1ccc(Cl)cc1 | inactive |
| COc1cc(C2c3cc4c(cc3C(O)C3COC(=O)C23)OCO4)cc(OC)c1OC (stereo unspecified) | active |
| c1ccc(N2CCNCC2)nc1 | inactive |
| C=C(C)[C@H]1CN[C@H](C(=O)O)[C@@H]1CC(=O)O | inactive |
| Cc1ccc2n[nH]c(CN)c2c1 | inactive |
| OC[C@H]1O[C@@H](Oc2ccc(/C=C/c3cc(O)cc(O)c3)cc2O)[C@H](O)[C@@H](O)[C@@H]1O | inactive |
| C[C@@H]1C(=O)NC[C@@H]2CN(CC3CC3)C[C@@H]21 | inactive |
| C[C@@H](N)Cc1c[nH]c2ccc(OCc3cccs3)cc12 | inactive |
| Oc1cc2c(cc1O)CNCC2 | inactive |
| C[C@H](CO)N1C[C@H](C)[C@H](CN(C)C(=O)Oc2ccc3ccccc3c2)OCc2cnnn2CCCC1=O | inactive |
| O=C1NC(=S)NC(=O)C1CN1CCOCC1 | inactive |
| C[C@H](O)[C@]12[C@@H]3CC=C[C@H]1N2CC3 (stereo partly specified) | inactive |
| CNCC(=O)c1ccc(O)c(O)c1 | inactive |
| CN1CCC2(C)c3cc(O)ccc3N(C)C12.O=C(O)C=CC(=O)O (stereo unspecified) | active |

| Compound | cytotoxicity call |
| --- | --- |
| C1CCNCC1 | inactive |
| COc1cc2c(cc1OC)C1C(=O)c3ccc4oc(C(C)C)cc4c3OC1CO2 (stereo unspecified) | active |
| CCCCOC(=O)c1ccccc1C(=O)OCCCC | active |
| COc1cc2c(cc1OC)C(C)NCC2 (stereo unspecified) | inactive |
| CCCCCCCCCCCCCCCC[n+]1ccccc1.[Cl-] | active |
| O=C(O)C(Cl)Cl.[NaH] | inactive |
| COc1cc2c(c(OC)c1OC)-c1ccc(O)c(=O)cc1[C@H](N)CC2 | inactive |
| C[C@H](O)[C@@]12[C@H]3CC=C[C@@H]1N2CC3 (stereo partly specified) | inactive |
| O[C@@H]1[C@@H]2C[C@H]3[C@H]1N[C@@H]1C[C@@H]2[C@@H]3[C@H]1O | inactive |
| O=C(O)CN1C[C@@H]2C(NC(=O)c3ccno3)[C@H]2C1 (stereo partly specified) | inactive |
| COC(=O)[C@H]1[C@H](CO)[C@H]2Cn3c(ccc(C4=CCCC4)c3=O)[C@@H]1N2S(=O)(=O)c1cn(C)cn1 | inactive |
| CC1CCC2(NC1)OC1CC3C4CCC5CC(O)CCC5(C)C4CCC3(C)C1C2C.Cl (stereo unspecified) | inactive |
| NC(=O)C12CC(CN1)C2 | inactive |
| CN(C)C(=O)[C@@]1(Cc2ccccc2CN=[N+]=[N-])N=C(c2ccc(OCCCO)cc2)O[C@H]1c1ccccc1N=[N+]=[N-] | active |
| Clc1cc2c(cc1Cl)Oc1cc(Cl)c(Cl)cc1O2 | inactive |
| Cn1cnc(CCN)c1 | inactive |
| CCCCCCCCCCCCCCCC[N+](C)(C)C.[Br-] | active |
| CC(=O)O[C@H]1C[C@H](O[C@H]2[C@@H](O)C[C@H](O[C@H]3[C@@H](O)C[C@H](O[C@H]4CC[C@@]5(C)[C@@H](CC[C@H]6[C@@H]5C[C@@H](O)[C@]5(C)[C@@H](C7=CC(=O)OC7)CC[C@]65O)C4)O[C@@H]3C)O[C@@H]2C)O[C@H](C)[C@H]1O[C@@H]1O[C@H](CO)[C@@H](O)[C@H](O)[C@H]1O | active |
